A selection: hits, their analogues and other compounds. The true share with any hit is near 1.2%.
Bcl-xL primary = inhibitors of human Bcl-xL, primary screen, biochemical, fluorescence polarization, HTS; GST-Bcl-xL / FITC-Bim BH3 peptide fluorescence polarization; inhibition, % at 10.9 µM; actives 0.7% (n = 320,000); AID 2129, 2009;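 active means inhibition above the mean of all tested compounds plus 3 SD, cutoff set per campaign, cut at about 30% in these data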;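 further: 0% = DMSO wells and 100% = unlabeled Bim-BH3 peptide competitor; inhibitors lower millipolarization by displacing the labeled peptide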
Target sequence (Q07817 whole entry, looked up): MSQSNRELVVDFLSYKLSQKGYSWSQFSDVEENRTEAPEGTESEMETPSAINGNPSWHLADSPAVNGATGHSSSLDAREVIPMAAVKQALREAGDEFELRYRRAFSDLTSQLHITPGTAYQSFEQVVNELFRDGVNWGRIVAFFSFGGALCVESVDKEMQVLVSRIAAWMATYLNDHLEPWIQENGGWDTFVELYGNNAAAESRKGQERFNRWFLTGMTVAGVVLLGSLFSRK
GLD-1 RNA inh = GLD-1/TGE RNA complex disruptors, primary screen, biochemical, fluorescence polarization; purified GLD-1 + fluorescein TGE RNA; inhibition, % at 5.96 µM; actives 0.44% (n = 320,000); AID 2280, 2010;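 active means percent inhibition above a per-plate cutoff, the plate mean of test compounds plus 3 SD, cut at about 30% in these data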;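 further: 0% = DMSO wells with GLD-1 and probe and 100% = wells lacking GLD-1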
RTF Ca sens act = cardiac RTF calcium sensitivity activators, primary screen, biochemical, IANBD-TnC fluorescence, EC20 calcium. Troponin I, cardiac muscle (Homo sapiens) + Troponin T, cardiac muscle (Homo sapiens) + …. IANBD-labeled TnC RTF fluorescence at EC20 calcium; 0% EC20 calcium, 100% full calcium. activation, % at 7.2 µM. actives 0.24% (n = 340,000). AID 493008, 2010;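 active means activation above the mean over all tested compounds plus 3 SD, cut at about 30% in these data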;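 further: rise in fluorescence read as greater calcium sensitivity of cardiac thin filaments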
eLon inh = inhibitors of E. coli Lon protease, primary screen, biochemical, fluorescence polarization | P0A9M0 | purified E. coli Lon protease | inhibition, % at 7.94 µM | actives 0.42% (n = 360,000) | AID 602123, 2011; in the data active means inhibition above about 13%, passing the limit was not always enough;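 further: 0% = enzyme with probe and DMSO and 100% = no enzyme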
Cardiac RTF inh = cardiac RTF calcium sensitivity inhibitors, primary screen, biochemical, IANBD-TnC fluorescence, EC70 calcium; Troponin I, cardiac muscle (Homo sapiens) + Troponin T, cardiac muscle (Homo sapiens) + …; IANBD-labeled cardiac RTF, Ca2+ fluorescence; inhibition, % at 7.15 µM; actives 0.12% (n = 340,000);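 active means inhibition above the mean inhibition of all tested compounds plus 3 SD, cut at about 17% in these data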;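 further: assay run at fixed EC70 calcium of 1.6 mM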
eLon confirm = E. coli Lon protease inhibitor retest, confirmation, biochemical, fluorescence polarization; shares compounds with eLon inh; purified E. coli Lon; inhibition, % at 7.94 µM; actives 31% (n = 1,400); in the data active means inhibition above about 16%;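 further: 0% = enzyme with probe and DMSO and 100% = no enzyme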
Starred values were filed as active, the others as inactive; . = no result shown; + = active, no number; ! = a repeat was not active.

SMILES	Bcl-xL primary	GLD-1 RNA inh	RTF Ca sens act	eLon inh	Cardiac RTF inh	eLon confirm
Cc1cccc(Cl)c1NC(=O)N1CCCN(c2ncccc2[N+](=O)[O-])CC1	1.8	3.6	-4.2	25.0*	-9.5	-7.6
CSc1ccc(-c2cc3c(c4c2ccn4C)C2CCC3O2)cc1 (stereo not given)	.	.	.	6.7	.	.
c1ccc(Cn2cnc3ccccc32)cc1	3.2	2.7	0.2	-4.9	-2.8	.
COc1ccc(CC(=O)NCc2ccc3c(c2)cc(C)n3C)cc1	17.4	12.4	4.2	5.3	-4.0	.
CCc1ccc(NC(=O)c2cccc(NC3=NC4CS(=O)(=O)CC4S3)c2)cc1 (stereo not given)	1.7	5.4	-2.1	24.1*	-3.1	0.1
CC1N(C)c2cc(NC(=O)c3ccco3)c(P(=O)(Nc3ccc([N+](=O)[O-])cc3)N3CCOCC3)cc2C1(C)C (stereo not given)	4.9	6.9	-0.5	1.7	-13.9	.
O=C(N/N=C/c1cccs1)c1ccc2ccccc2c1	2.0	-1.9	-0.4	-9.6	3.2	.
O=C(CCN1C(=O)C2C3C=CC(C3)C2C1=O)NC1CCCCC1 (stereo not given)	1.9	7.7	1.6	20.2*	2.0	5.8
NS(=O)(=O)c1ccc(-c2ccc(/C=N/NC(=O)c3ccccc3O)o2)cc1	4.6	11.5	1.9	3.6	-11.5	.
COc1ccc(C2C=C(c3ccc(C)cc3)Nc3ncnn32)cc1 (stereo not given)	.	.	-0.4	-0.3	-12.7	.
CC1CCCN(C(=O)CSc2nc3ncccc3[nH]2)C1 (stereo not given)	4.9	2.0	-3.5	16.7*	12.3	-1.4
NNC(=O)CNC(=O)C12CC3CC(CC(C3)C1)C2	-2.3	2.5	-0.4	16.6*	1.3	-6.7
Cc1[nH]c2ccccc2c1/C=N\NC(=O)c1ccco1	.	.	-2.3	158.9*	-5.1	-1.8
O=C(O)c1cccc(S(=O)(=O)Nc2ccc(-c3ccccc3)cc2)c1	.	6.3	-0.1	-9.7	-3.0	.
COc1ccccc1OCCNC(=O)C1CCCCC1	1.6	0.6	1.6	0.9	-0.6	.
CCN(CC)C(=O)CSc1nnc2nnc3cc(Cl)ccc3n12	92.8*	123.3*	4.4	54.5*	-14.2	41.5*
CCOC(=O)c1ccccc1NC(=O)COC(=O)c1ccc(C)c(S(=O)(=O)N2CCOCC2)c1	3.2	10.5	4.0	4.0	-22.1	.
Cc1ccc(NC(=O)CSc2nnc(-c3ccco3)c(-c3ccco3)n2)cc1	22.7	1.4	-4.5	161.3*	-0.9	-12.2
Cc1ccc(-c2csc3nc(C)n(-n4cccc4)c(=O)c23)o1	5.8	1.5	3.2	20.7*	2.0	-1.2
O=[N+]([O-])c1ccc(N2CCN(S(=O)(=O)c3ccccc3)CC2)cc1NCCN1CCOCC1	3.0	5.5	-4.8	1.2	-8.2	.
COc1cccc(/C=N/Nc2ccc([N+](=O)[O-])cc2)c1O	-24.7	-5.3	-6.5	-51.1	-2.5	.
CCOC(=O)C1Nc2ccccc2C2c3ccccc3CC12 (stereo not given)	4.1	-9.9	5.3	30.0*	-6.8	29.4*
COc1ccc(NC(=O)c2cccc(N3C(=O)c4cccc([N+](=O)[O-])c4C3=O)c2)cc1	1.0	0.5	-3.6	18.7*	-7.6	-0.1
O=c1c2cc(Br)ccc2nc2n1CCCCC2	9.2	2.4	-4.7	-2.7	5.6	.
CC1=NNC(=O)C1CCC(=O)N/N=C/c1ccc(C)cc1 (stereo not given)	5.3	-1.7	.	.	.	.
SMILES	Bcl-xL primary	GLD-1 RNA inh	RTF Ca sens act	eLon inh	Cardiac RTF inh	eLon confirm
CCCCNC(=O)C1(C)CCN1C(=O)c1ccc(OC)c(F)c1 (stereo not given)	.	.	.	15.9*	.	-7.0
COc1ccc(C=Nc2cccnc2N)cc1	46.0*	63.5*	10.6	+	-101.3	-13.7
O=[N+]([O-])c1ccc(N2CCN(Cc3ccccc3)CC2)c2c1no[n+]2[O-]	.	.	.	32.4*	.	5.1
COc1cc(C(=O)NC(=S)Nc2ccc([N+](=O)[O-])cc2C)cc(OC)c1OC	3.8	3.0	-0.9	1.3	-0.1	.
CN(C)c1ccc(NC(=O)CSc2nnc(-c3ccco3)c(-c3ccco3)n2)cc1	25.2	5.5	-1.0	9.3	-0.5	.
COC(=O)c1cc2c(C)c(C)c3ccccn3c-2c1C(=O)OC	111.7*	86.1*	23.2	21.7*	-22.1	59.8*
O=C(c1ccco1)[C@@H]1[C@@H]2C(=O)N(c3ccccc3)C(=O)[C@@H]2C2c3ccccc3C=CN21 (stereo not given in full)	78.6*	69.2*	8.9	24.0*	-14.3	33.4*
COC(=O)C1=CO[C@@H](O[C@@H]2O[C@H](CO)[C@@H](O)[C@H](O)[C@H]2O)C2C(CO)=CCC12 (stereo not given in full)	.	1.6	-2.8	0.1	5.1	.
CCNC(=O)COc1ccc(OCc2ccccc2)cc1	2.8	0.8	8.2	-5.4	-2.2	.
Cc1cc(C(=O)COC(=O)c2ccc3c(c2)OCO3)c(C)n1CC1CCCO1 (stereo not given)	9.2	-1.1	-0.6	7.1	-14.2	.
Cc1cccc(NC(=O)C2CCCN(S(=O)(=O)c3c(C)nn(C)c3C)C2)n1 (stereo not given)	-0.3	8.8	-1.1	12.2*	-9.5	-9.2
CC(C)(C)c1ccc(C2=CC(c3ccccc3F)n3ncnc3N2)cc1 (stereo not given)	5.9	10.2	-0.3	5.5	-1.8	.
Cn1c(Cn2cnc(Cl)c2Cl)nc2ccccc21	5.4	1.2	1.7	-2.0	9.4	.
CC(=O)c1c(C)oc2c1cc(NS(=O)(=O)c1ccc(C(=O)O)cc1)c1ccccc12	7.6	15.7	-4.8	2.9	4.6	.
O=C(O)/C=C/C(=O)Nc1ccc(O)cc1	9.2	1.1	5.5	120.5*	-11.2	0.5
CCOC(=O)CSc1nc(N2CCOCC2)c2c(c1C#N)CC(C)(C)OC2	-0.1	-0.2	3.0	-5.2	-8.8	.
CCCCC1=CC2=C(c3ccco3)C(=O)C(C)(OC(=O)c3ccc(OC)cc3)C(=O)C2=CN1CCOC (stereo not given)	18.4	16.2	2.5	48.4*	-8.3	12.3
CCOc1ccc(NC(=O)CSC2=NCCN2)cc1	5.1	5.7	5.1	44.9*	2.8	4.4
O=C(C1CCCN(S(=O)(=O)c2ccccc2)C1)N1CCCCCC1 (stereo not given)	3.9	2.8	6.4	-7.4	-5.2	.
CCN1CCN(Cc2ccc(NC(=O)c3ccc(C)c(NC(=O)c4cccc5[nH]ccc45)c3)cc2C(F)(F)F)CC1	0.4	1.4	-1.3	12.8*!	-11.0	7.8
COc1ccc(/C=C\C(=O)NCc2ccc3c(c2)cc(C)n3C)cc1OC	0.7	10.6	-1.6	25.2*	-6.8	-11.0
O=C(NN1C(=O)/C(=C/C=C/c2ccccc2)SC1=S)c1ccncc1	-49.8	-46.8	-2.4	-66.5	-0.1	.

Screens (PubChem BioAssay)
